TDP1 cell noCPT: qHTS for Inhibitors of human tyrosyl-DNA phosphodiesterase 1 (TDP1): qHTS in cells in absence of CPT; 420,000 compounds, 15% hits; AID 686978, 2013; Potency, µM (titrated, usually from 46.2 µM), without a hit: at the top dose activity change, negative = growth inhibition, hits mostly inhibitors; DT40 Tdp1-/- hTDP1 cells, no CPT, ATP luminescence, 48 h; note: potency is the fitted concentration of half-maximal effect; nearly all actives have a fitted effect of over 55% in size
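Readout: luminescence from CellTiter-Glo after 30 min in the dark at RT. Cells: DT40 Tdp1-/- with stable hTDP1, 400/well. Exposure: compounds alone, ≥48 hr, 37 °C.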
CtBP-E1A inh: CtBP/E1A binding inhibition; 340,000 compounds, 0.49% hits; activity change, % (test concentration not listed); AlphaScreen GST-E1A/His-CtBP binding, 1536-well; active compounds read low; in the data active = activity change below about -65%; inconclusive = mostly about -30% to -63%
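AlphaScreen with 125 nM GST-E1A and 125 nM His-CtBP (5X stocks) in Tris pH 8.0, 300 mM NaCl, BSA, Tween 20, TCEP. Compounds preincubated 2 h at 37 deg C, then glutathione donor/nickel acceptor beads added for 1 h at 37 deg C in dark.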
IL1B secr inh: inhibitors of inflammasome signaling (IL-1 beta secretion); THP-1 LPS/ATP IL-1B secretion, AlphaLISA, 16 h; active compounds read low; activity change, % at 57.5 µM; 360,000 compounds, 4.7% hits; AID 743279; in the data active = activity change below about -50%; inconclusive = mostly about -30% to -49%
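THP-1 cells pretreated 1 hr with compounds (up to 57.5 uM final), then stimulated with LPS (250 ng/mL final) plus ATP (1.25 mM final); secreted IL-1B measured by AlphaLISA after 16 hr, decreased signal indicating inhibition.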
TDP1 block: inhibitors of human tyrosyl-DNA phosphodiesterase TDP1; Q9NUW8; recombinant TDP1, AlphaScreen DNA substrate cleavage; Potency, µM (top dose mostly 130 µM), without a hit: top-dose activity change, negative = inhibition, most hits filed as inhibitors; 350,000 compounds, 0.28% hits; AID 485290; note: potency is the fitted concentration of half-maximal effect; nearly all actives have a fitted effect of over 40% in size
Target sequence (Q9NUW8 whole entry, looked up): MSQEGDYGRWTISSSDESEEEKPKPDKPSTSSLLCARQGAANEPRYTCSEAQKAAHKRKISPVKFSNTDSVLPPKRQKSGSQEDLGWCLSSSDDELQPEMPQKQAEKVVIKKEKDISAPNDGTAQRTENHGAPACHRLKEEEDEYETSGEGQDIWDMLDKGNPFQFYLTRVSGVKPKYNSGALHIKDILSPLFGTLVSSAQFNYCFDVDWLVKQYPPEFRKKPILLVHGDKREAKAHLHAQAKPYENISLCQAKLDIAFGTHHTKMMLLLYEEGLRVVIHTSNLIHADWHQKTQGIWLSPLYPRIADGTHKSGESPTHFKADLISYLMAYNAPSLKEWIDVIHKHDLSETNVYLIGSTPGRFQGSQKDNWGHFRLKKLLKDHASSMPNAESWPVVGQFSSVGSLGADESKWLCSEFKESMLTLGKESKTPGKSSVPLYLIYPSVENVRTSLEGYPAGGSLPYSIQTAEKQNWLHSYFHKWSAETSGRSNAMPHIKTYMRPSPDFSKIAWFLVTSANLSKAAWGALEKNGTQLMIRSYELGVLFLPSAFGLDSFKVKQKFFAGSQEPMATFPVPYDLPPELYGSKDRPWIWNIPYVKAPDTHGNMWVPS
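Recombinant E. coli-expressed Tdp1 (1 nM) preincubated with compound 15 min at RT, then 5'-biotin/3'-phosphotyrosine-FITC DNA substrate (15 nM) added for 5 min. AlphaScreen beads (10 ug/ml) added, 10 min RT; tyrosine-FITC cleavage read as signal loss.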
Six1-Eya2 blk: blocks human Six1 binding to Eya2; AlphaScreen GST-Six1/His-Eya2 binding, biochemical; active compounds read low; activity change, % (concentration not given with the values); AID 651725; 360,000 compounds, 0.56% hits; in the data active = activity change below about -65%; inconclusive = mostly about -30% to -63%
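Homogeneous AlphaScreen proximity assay pairing GST-Six1 with His-tagged Eya2 (added as 5X mix: 250 nM and 500 nM) in 50 mM Tris pH 8.0, 300 mM NaCl, 1 mM TCEP. Glutathione donor and nickel acceptor beads; 1 h, 37 °C, dark.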
TDP1 cell CPT: growth inhibition of DT40 Tdp1-/-;hTDP1 cells with camptothecin (screen for TDP1 inhibitors); chicken DT40 Tdp1-/-;hTDP1 cells + 20 nM CPT, ATP luminescence, 48 h; 420,000 compounds, 12% hits; Potency, µM (series often up to 46.2 µM), without a hit: top-dose activity change, negative = growth inhibition, usual class: inhibitors; note: potency is the fitted concentration of half-maximal effect; nearly all actives have a fitted effect of over 55% in size
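Cell growth measured by CellTiter-Glo luminescence after a minimum 48 h, 37 C compound exposure with 20 nM CPT in Tdp1-knockout DT40 cells stably expressing hTDP1, seeded 400/well; qHTS titration format.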
Numbers without * were called inactive; u = inconclusive; x = no result shown; [ ] = another dose, or the depositor's remark. An excerpt weighted towards active compounds, which were near 18% of everything screened. Unless noted, calls come from the whole dose curve; as a rule, active = well fitted curve in the direction sought with a large enough effect; inconclusive = small, poorly fitted or top-dose-only effect, or another doubt; inactive = no such curve, though single readings can be large; an effect the other way counts as inactive or inconclusive. % is set by controls: 0 for no effect and ±100 for the full control effect.

SMILES	TDP1 cell noCPT	CtBP-E1A inh	IL1B secr inh	TDP1 block	Six1-Eya2 blk	TDP1 cell CPT
Cn1c2ccccc2c(=O)c2ccc(F)cc21	u	-6	-51*	x	2	u
CC1=C(C(=O)OCC(C)C)C(c2ccccc2Cl)NC(=O)N1C (stereo not drawn)	13µM*	2	-15	-2%	21	8.2µM*
CNc1cncc(-c2ccc(OC)cc2OC)n1	-23%	-1	-28	x	4	u
CCN(CC)C(=O)Oc1ccc2c(=O)c(-c3ccc(OC)cc3)c(C)oc2c1	-19%	10	-7	4%	-2	-22%
ON=C1c2ccccc2-c2ccc(O)cc21	-13%	-15	u	x	-17	u
O=C(CSc1ccc2c(c1)OCCO2)Nc1cccc(S(=O)(=O)N2CCCCC2)c1	9%	-8	23	1%	5	13%
CCOc1ccc(N(CC(=O)Nc2cccc(N(C)S(C)(=O)=O)c2)S(=O)(=O)c2ccccc2)cc1	u	-6	-14	1%	-24	21µM*
Cc1ccc(C)c(N2CCN(CCCNC(=O)Cn3ncc4c5ccccc5n(C)c4c3=O)CC2)c1	10µM*	x	x	3%	x	15µM*
COc1ccc(OCC(=O)Nc2ccc3c(c2)nc(CN2CCCC2)n3C)cc1	u	3	-11	4%	-1	u
COC(=O)c1ccc2nc(-c3ccc(F)cc3)c(CC3CCCCC3)n2c1	21µM*	-1	45	x	2	26µM*
COc1ccc(OC)c2c(C)cc(N3CCCCCC3)nc12	9.2µM*	-9	-11	x	-12	u
CC(=O)c1c(C)[nH]c(C(=O)N(C)CC(=O)Nc2ccc(Cl)c(C(F)(F)F)c2)c1C	u	-8	25	2%	-7	u
N#Cc1nc(COc2cccc(Cl)c2)oc1NCc1ccco1	18µM*	-1	-16	7%	-17	21µM*
COc1ccc2oc(=O)c(N3C(=O)c4ccccc4C3=O)cc2c1	-1%	-9	-4	-1%	1	-1%
O=C(c1csnn1)N1CCC[C@@]2(CCN(C(c3ccccc3)c3ccccc3)C2)C1	18µM*	x	x	x	x	u
CCOC(=O)N1CCN(S(=O)(=O)c2ccc(C(=O)Nc3nc4ccccc4s3)cc2)CC1	u	-4	-5	4%	5	u
COc1cc2c(NC3CCN(C)CC3)nc(N3CCCN(C)CC3)nc2cc1OCC1CCCCN1 (stereo not drawn)	u	x	x	x	x	11µM*
COc1cccc(CNC(=O)CCCn2nc(C)c3c(C)n(-c4ccccc4)nc3c2=O)c1	4%	-16	-24	3%	-12	u
CCn1nc(C)c(CN2CCc3c([nH]c4ccccc34)C2c2ccc(F)c(OC)c2)c1C (stereo not drawn)	12µM*	-19	-15	3%	-23	29µM*
Cc1cc(Cl)c(OCCOCCN2CCNCC2)c(Cl)c1	12µM*	x	-23	x	2	u
C=CCNC(=S)N/N=C(\C)c1ccc(-n2ccnc2)cc1	-17%	-21	u	1%	-14	-23%
COc1ccc(OC)c(S(=O)(=O)Nc2ccccc2O)c1	7%	0	21	x	-6	10%
O=C(O)c1cc(Nc2cc(Cl)c3nonc3c2[N+](=O)[O-])ccc1O	u	x	-11	x	-79*	u
COCc1nnc(NC(=O)c2cc3ccccc3o2)s1	u	5	6	x	-1	-4%
CCOC(=O)C1=CCN(S(=O)(=O)c2ccc(C)cc2)C1c1cccc(C)c1 (stereo not drawn)	18µM*	5	31	x	-6	u
SMILES	TDP1 cell noCPT	CtBP-E1A inh	IL1B secr inh	TDP1 block	Six1-Eya2 blk	TDP1 cell CPT
CCN(CC)S(=O)(=O)c1ccc2[nH]cc(C(=O)NCCc3ccc(OC)c(OC)c3)c(=O)c2c1	u	-17	-16	5%	-5	-25%
O=C(c1cccs1)N1CCN(S(=O)(=O)N2CCCCC2)CC1	-6%	2	14	8%	-1	-7%
CN(C(=O)COC(=O)c1c2c(nc3ccccc13)CCCC2)c1c(N)n(Cc2ccccc2)c(=O)[nH]c1=O	-16%	-1	-54*	-6%	-3	-5%
CCN(CC)C[C@@H]1CCCCN1CC(=O)N1c2ccccc2C(=O)Nc2cccnc21	-1%	x	x	8%[56.1 µM]	x	2%
COc1cccc(-c2ccc(NC(=O)C3CCCN(Cc4cc(C)[nH]n4)C3)cc2)c1 (stereo not drawn)	u	-13	-21	4%[56.1 µM]	-20	u
COC(=O)C1=C(N)Oc2cc(C)n(C)c(=O)c2C1c1ccc(Cl)cc1 (stereo not drawn)	15µM*	2	10	2%	0	u
COc1ccc(C(=O)C[n+]2ccc3c(c2)nc(-c2ccccc2)n3C)cc1	8.2µM*	-12	-22	1%	2	12µM*
COc1ccc(-c2noc(CCC(=O)N3CCN(c4cccc(C(F)(F)F)c4)CC3)n2)cc1	23µM*	2	u	1%	-1	u
CCc1ccc(NS(=O)(=O)c2cc(Br)cc3c2N(C(C)=O)CC3)cc1	-13%	x	x	3%	x	-1%
O=C(NCCCn1ccnc1)c1ccc(Br)cc1	-38%	-4	-10	x	15	-8%
COc1ccc(CNC(=O)C2=C(C)C(=O)OC23CCCCC3)cc1OC	u	x	x	-2%	x	-15%
CN(CC(=O)Nc1cccc(F)c1)C(=O)c1cccc(-n2cccc2)c1	u	-2	-7	x	u	-7%
Cc1ccc2c(c1)/C(=N/N1C(=O)c3ccccc3C1=O)C(=O)N2	-1%	4	6	5%	-1	u
CCCCn1nnnc1C(c1ccccc1)N1CCN(C(=O)C2CCCO2)CC1 (stereo not drawn)	-2%	-1	4	x	-1	3%
Cc1c(OCC(=O)NCC(O)c2ccccc2)ccc2c(-c3ccccc3)cc(=O)oc12 (stereo not drawn)	u	-5	-63*	x	-2	u
Cc1oc(-c2ccccc2F)nc1Cn1c(SCc2ccccc2F)nc2ccncc21	15µM*	x	x	10%	x	u
